For 73 molecules, activation factor results are on record in PubChem BioAssay AID1025 (Sanford-Burnham Center for Chemical Genomics, 2008).

Fewer than 10 of roughly 96,000 compounds were called active. The list is a sample of the results. Values without a mark were called inactive.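 How the source made its calls: active means activation factor of at least 2 at 5 µM in the primary screen; inactive means the rest.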

The target in this assay is Cytochrome P450 2C19 (Homo sapiens) (UniProt P33261). Briefly: human CYP2C19 activators, primary screen, biochemical, luminescence (AID 1025).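 Further: 0 = wells with 2.5 mM tranylcypromine and 1 = vehicle-only wells.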 The following applies: recombinant CYP2C19, luciferin-H EGE luminescence; at 5 µM; stronger effect = higher value; 0 = fully inhibited enzyme, 1 = untreated enzyme.
Chain of Cytochrome P450 2C19 (Homo sapiens) (P33261 whole entry, looked up): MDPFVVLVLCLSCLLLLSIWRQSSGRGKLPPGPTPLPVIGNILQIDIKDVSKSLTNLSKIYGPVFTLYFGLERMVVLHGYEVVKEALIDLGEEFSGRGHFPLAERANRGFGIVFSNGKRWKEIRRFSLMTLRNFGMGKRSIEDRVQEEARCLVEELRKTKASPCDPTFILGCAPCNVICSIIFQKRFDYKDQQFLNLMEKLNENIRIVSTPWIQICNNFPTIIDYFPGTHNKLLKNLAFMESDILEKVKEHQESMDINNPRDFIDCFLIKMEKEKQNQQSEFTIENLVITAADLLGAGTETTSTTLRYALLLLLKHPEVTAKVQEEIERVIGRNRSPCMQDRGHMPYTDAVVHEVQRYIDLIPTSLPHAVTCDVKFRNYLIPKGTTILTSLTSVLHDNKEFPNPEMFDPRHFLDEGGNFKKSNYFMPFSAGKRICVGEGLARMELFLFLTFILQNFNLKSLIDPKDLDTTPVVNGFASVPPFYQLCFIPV
As to `CC1CCC(N2CC(=O)N(Cc3ccc4c(c3)OCO4)C(c3ccc(F)cc3)C2=O)CC1` (stereo not drawn), the activation factor is 0.8.
On to `C/C(=N\NC(=O)c1ccccc1C)c1ccc(N2CCOCC2)cc1`, for which the activation factor is 1.
Next, `C=CCOc1cccc(CNn2cn[nH]c2=S)c1`: 0.7; `COc1cc(OC)cc(C(=O)NC(=S)N2CCN(c3ccc(C(F)(F)F)cc3[N+](=O)[O-])CC2)c1`: 0.8.
With `Cc1ccc(N(Cc2ccc(C(=O)Nc3ccccc3C(=O)NCc3ccco3)cc2)S(C)(=O)=O)cc1C`, the activation factor was 0.1.
For `Cc1cc(=O)oc2ccc(OCC(=O)O)cc12`, the activation factor was 1.
The result for `NC(=O)c1c(NC(=O)CSc2nnc(-c3ccco3)n2N)sc2c1CCCC2` reads 0.7.
Regarding `O=C(O)/C=C/C(=O)Nc1ccc(F)cc1F`, the activation factor was 0.9.
For `Clc1ccc(COn2c(-c3ccc(Cl)cc3Cl)nc3ncccc32)cc1`, the activation factor is 0.
As to `CCOCCn1c(C(C)C)nc2ccccc21`, the activation factor was 0.8.
Next, `O=C(CCc1ccc(S(=O)(=O)N2CCOCC2)cc1)Nc1ccc2ccccc2c1`: 0.4; `CCC(CC)C(=O)N1CC(=O)Nc2ccc(Br)cc2C1c1ccccc1` (stereo not drawn): 0.5.
Next, `CC(N)C12CC3CC(CC(O)(C3)C1)C2` (stereo not drawn): 0.9.
Consider `COc1ccc(C(=O)CN(C(=O)c2ccc(Cl)cc2)N2C(=O)c3ccccc3C2=O)cc1`, for which the activation factor is 0.6.
With `O=C(CCN1c2ccccc2Sc2ccccc21)Nc1ccccc1`, the activation factor was 0.2.
The result for `CCOc1cc(CNCCN(C)C)c(Cl)cc1OCC(=O)NCCc1ccccc1` reads 1.
In the case of `Cc1cc(C(=O)Nc2c(C)nn(Cc3ccccc3)c2C)on1`, the activation factor is 0.9.
The result for `CC(C)CNC(=S)NNC(=O)c1ccccc1OC(F)F` reads 0.8.
For `Cc1ccccc1NC(=O)C(C)c1ccc(-c2ccccc2)c(F)c1` (stereo not drawn), the activation factor is 0.9.
On to `Cc1ccc(CS(=O)(=O)CCC(=O)NC2CC2)cc1`, for which the activation factor is 0.9.
`O=C(NC1CCCCC1)C1CC(=O)N(CCc2ccccc2)C1` (stereo not drawn): the activation factor was 1.1.
With `Cc1ccc(C2NC(=S)NC3=C2N2CCC3CC2)cc1` (stereo not drawn), the activation factor was 1.1.
Turning to `C/C(=N\NS(=O)(=O)c1ccc(Br)cc1)c1cccs1`, the activation factor was 0.3.
For the molecule `CC1(C)CC(CC(=O)O)C(=O)O1` (stereo not drawn), the activation factor is 1.1.
On to `CCOC(=O)c1cnc(SC)nc1Sc1ccc(Cl)cc1Cl`, for which the activation factor is 0.7.
Take `CS(=O)(=O)N(CC(=O)Nc1ccc(F)cc1F)c1cccc([N+](=O)[O-])c1`: the activation factor was 0.4.
Regarding `CSc1ccccc1NC(=O)c1cc(C2CC2)on1`, the activation factor was 0.7.
`O=C(/C=C\NCC(=O)c1ccccc1)c1ccccc1`: the activation factor was 0.5.
As for `O=C(NCc1ccccn1)c1cc(-c2ccccc2Cl)on1`, the activation factor is 0.9.
With `COc1cc(/C=N\NC(=O)CNC(=O)c2cccc([N+](=O)[O-])c2)ccc1O`, the activation factor is 0.8.
On to `COc1ccc(CC(=O)Nc2sc(Cc3ccccc3)c(C)c2C(N)=O)cc1`, for which the activation factor is 1.
With `FC(F)(F)c1nnc2ccc(N3CCN(c4ccccc4)CC3)nn12`, the activation factor was 0.7.
Take `CC1CC(C)CN(C(=O)CSc2nnc(CSc3ncccn3)n2C)C1` (stereo not drawn): the activation factor is 1.1.
For `Cc1cc2[nH]ncc2cc1NC(=S)NC(=O)c1ccccc1`, the activation factor is 0.
On to `CCCCCCSc1nsc(N)n1`, for which the activation factor was 0.5.
In the case of `COc1cccc(-c2cc(C(=O)N/N=C/c3ccc(OC)c(COC(C)=O)c3)c3ccccc3n2)c1`, the activation factor is 0.5.
With `CC1=NN(C(=O)Cc2ccc(C)cc2)C(O)(c2cccnc2)C1` (stereo not drawn), the activation factor was 0.4.
Consider `ONC(=Nc1ccccc1)c1ccccc1Cl`, for which the activation factor was 0.7.
Next, `Oc1ccccc1CNc1ncc(Br)cc1Br`: 0.6; `Cc1nc(SCC(=O)N2CC(=O)Nc3ccccc32)c2c(C)c(C)sc2n1`: 0.5.
The result for `COc1ccc(C(=S)Nc2ccccc2)cc1` reads 0.3.
`N#Cc1ccc(-c2ccc(F)cc2)nc1Sc1ccccc1`: the activation factor is 1.
With `OCCNc1nc2ccccc2n1-c1ncnc2sc3c(c12)CCC3`, the activation factor is 1.1.
Regarding `O=C(Nc1ccc(Br)cc1)c1cccc(NC(=O)C2C3CC4OC(=O)C2C4C3)c1` (stereo not drawn), the activation factor is 0.8.
Turning to `Cc1ccc(NC(=O)N2CCC(c3nc4c(nnn4Cc4c(F)cccc4Cl)c(=O)[nH]3)CC2)cc1`, the activation factor was 0.
As to `O=C(NC1CCc2ccccc21)C12CN(Cc3ccccc3)CC1C(c1cccc([N+](=O)[O-])c1)=NO2` (stereo not drawn), the activation factor was 0.9.
On to `S=C1NC(c2ccccc2)=NCN1c1ccc(Br)cc1`, for which the activation factor was 0.5.
For the molecule `COC(=O)c1ccc(CSc2nc3cc(Cl)ccc3o2)cc1`, the activation factor was 1.1.
For `O=C(NCCc1ccccc1)c1ccc(NC2=NC3CS(=O)(=O)CC3S2)cc1` (stereo not drawn), the activation factor is 0.9.
On to `Cn1nc(-c2ccccc2)c(CSc2cccc(Cl)c2)c1Cl`, for which the activation factor was 0.5.
The result for `CC1(C)COC(c2cccn2Cc2ccccc2Cl)=N1` reads 1.
With `S=c1[nH]nc(-c2ccc(Cl)cc2)n1CC1CCCO1` (stereo not drawn), the activation factor is 0.6.
Next, `Cc1ccc(C2CC2C(=O)NN)cc1` (stereo not drawn): 0.5.
Regarding `N=c1c2c(-c3ccccc3)c(-c3ccccc3)oc2ncn1Cc1ccco1`, the activation factor is 0.8.
For `O=c1[nH]c(CCl)nc2cc(-c3ccc(Cl)cc3)sc12`, the activation factor was 0.7.
Turning to `CCCSC(=S)NC1CCS(=O)(=O)C1` (stereo not drawn), the activation factor is 0.9.
On to `CC(Sc1nnc(Cc2ccc([N+](=O)[O-])cc2)o1)C(N)=O` (stereo not drawn), for which the activation factor was 0.8.
`Cc1ccc(NC(=S)NCCN2CCOCC2)cc1`: the activation factor was 0.8.
Consider `Cc1cnc(NC(=O)CSc2nnc(C)s2)s1`, for which the activation factor is 0.8.
As to `Cc1ccc(N2C(=O)C(Cc3ccccc3)NC2=S)cc1` (stereo not drawn), the activation factor was 0.6.
For the molecule `CC1=C(C)CC(C(=O)NNC(=O)c2ccccc2O)C(C(=O)O)C1` (stereo not drawn), the activation factor is 1.1.
Consider `CCN(CC(=O)Nc1ccccc1OC)C(=O)Cn1cnc2ccccc2c1=O`, for which the activation factor was 1.
With `O=c1[nH][nH]c(C(F)(F)F)c1C=NCc1ccccc1Cl`, the activation factor is 0.1.
The result for `COC(=O)c1sc2ncccc2c1OCc1ccc(Cl)cc1Cl` reads 1.
Next, `CCOC(=O)C1Sc2[nH]c(=O)sc2C(c2ccc(Cl)cc2)C1C(=O)OCC` (stereo not drawn): 0.8.
As for `C=CCN(N=Nc1cccc([N+](=O)[O-])c1)c1cccc([N+](=O)[O-])c1`, the activation factor is 0.8.
For `CC(CC(=O)Nc1cc(C(F)(F)F)ccc1Cl)c1ccccc1` (stereo not drawn), the activation factor is 0.4.
Next, `C(=N/N1CCN(c2ccccc2)CC1)/c1cccs1`: 0.5.
With `CC1(C)CC(=O)C(C=NCCN2CCN(C(=S)Nc3cccc(Cl)c3)CC2)=C(O)C1`, the activation factor is 0.4.
Take `O=C(C1=C(O)C(=O)N(Cc2ccccc2)C1c1ccco1)c1ccco1` (stereo not drawn): the activation factor was 1.2.
Next, `Nc1nc(C23CC4CC(CC(C4)C2)C3)cs1`: 0.6; `CC(C)N(c1ccccc1)c1ncnc(NCCC(=O)O)c1[N+](=O)[O-]`: 0.4; `CC1=C(C(N)=O)C(c2sccc2C)n2nnnc2N1` (stereo not drawn): 0.9.
